Laboratory results: PubChem BioAssay (NCATS)
Inconclusive results are not listed. Active and inactive are the calls of the source. The call rests on the fitted dose curve; in most records, active means well fitted inhibition curve with a large enough effect; inconclusive means small, poorly fitted or top-dose-only effect; inactive means flat fitted curve, though single readings scatter.

Experiments:
[1] = qHTS profiling for inhibitors of Plasmodium falciparum proliferation (AID 504749);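 further: 0% = DMSO vehicle and full inhibition = artemisinin control; nearly all actives have a fitted effect of over 60% in size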; conditions: P. falciparum in erythrocytes, SYBR Green DNA, 72 h, at 28.7 µM (top of the series)
In short: (§1)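 Fluorescence of SYBR Green-bound parasite DNA, read at 485/535 nm, served as the growth measure. Infected erythrocytes were cultured with compound 72 h; artemisinin (0.29 uM) and DMSO wells defined the normalization range.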

3D7 = assay: as above; conditions: P. falciparum in erythrocytes, SYBR Green DNA, 72 h; series mostly up to 28.7 µM
In short: as §1

7G8 = assay: as above; conditions: P. falciparum in erythrocytes, SYBR Green DNA, 72 h; series mostly up to 28.7 µM
In short: as §1

AA1029 = assay: as above; conditions: P. falciparum in erythrocytes, SYBR Green DNA, 72 h; series mostly up to 28.7 µM
In short: as §1

AS120 = assay: as above; conditions: P. falciparum in erythrocytes, SYBR Green DNA, 72 h; series mostly up to 28.7 µM
In short: as §1

ATS189 = assay: as above; conditions: P. falciparum in erythrocytes, SYBR Green DNA, 72 h; series mostly up to 28.7 µM
In short: as §1

ATS95 = assay: as above; conditions: P. falciparum in erythrocytes, SYBR Green DNA, 72 h; series mostly up to 28.7 µM
In short: as §1

C2A = assay: as above; conditions: P. falciparum in erythrocytes, SYBR Green DNA, 72 h; series mostly up to 28.7 µM
In short: as §1

CP185 = assay: as above; conditions: P. falciparum in erythrocytes, SYBR Green DNA, 72 h; series mostly up to 28.7 µM
In short: as §1

CP191 = assay: as above; conditions: P. falciparum in erythrocytes, SYBR Green DNA, 72 h; series mostly up to 28.7 µM
In short: as §1

CP192 = assay: as above; conditions: P. falciparum in erythrocytes, SYBR Green DNA, 72 h; series mostly up to 28.7 µM
In short: as §1

CP194 = assay: as above; conditions: P. falciparum in erythrocytes, SYBR Green DNA, 72 h; series mostly up to 28.7 µM
In short: as §1

CP201 = assay: as above; conditions: P. falciparum in erythrocytes, SYBR Green DNA, 72 h; series mostly up to 28.7 µM
In short: as §1

CC(=O)Oc1cccc(C)c1
inactive: activity, negative = inhibition ([1]; parasite line A) 4.88% | activity, negative = inhibition ([1]; parasite line B) -6.23% | Potency (3D7) | Potency (7G8) | Potency (AA1029) | Potency (AS120) | Potency (ATS189) | Potency (ATS95) | Potency (C2A) | Potency (CP185) | outcome (CP191) | outcome (CP192) | outcome (CP194) | outcome (CP201)

CC(C)CCOC(=O)c1ccc(N(C)C)cc1
inactive: activity, negative = inhibition ([1]; parasite line A) 18.9% | activity, negative = inhibition ([1]; parasite line B) 14.8% | Potency (3D7) | Potency (7G8) | Potency (AA1029) | Potency (AS120) | Potency (ATS189) | Potency (ATS95) | Potency (C2A) | Potency (CP185) | outcome (CP191) | outcome (CP192) | outcome (CP194) | outcome (CP201)

O=C(NCN1CCOCC1)c1cnccn1
inactive: activity, negative = inhibition ([1]; parasite line A) -8.14% | activity, negative = inhibition ([1]; parasite line B) 11.7% | Potency (3D7) | Potency (7G8) | Potency (AA1029) | Potency (AS120) | Potency (ATS189) | Potency (ATS95) | Potency (C2A) | Potency (CP185) | outcome (CP191) | outcome (CP192) | outcome (CP194) | outcome (CP201)

N[C@@H](Cc1ccc(O)cc1)C(=O)O
inactive: activity, negative = inhibition ([1]; parasite line A) 13.6% | activity, negative = inhibition ([1]; parasite line B) 10.5% | Potency (3D7) | Potency (7G8) | Potency (AA1029) | Potency (AS120) | Potency (ATS189) | Potency (ATS95) | Potency (C2A) | Potency (CP185) | outcome (CP191) | outcome (CP192) | outcome (CP194) | outcome (CP201)

COc1cc(C(=O)NCCCCCC(=O)O)cc(OC)c1OC
inactive: activity, negative = inhibition ([1]; parasite line A) 8.13% | activity, negative = inhibition ([1]; parasite line B) 13.6% | Potency (3D7) | Potency (7G8) | Potency (AA1029) | Potency (AS120) | Potency (ATS189) | Potency (ATS95) | Potency (C2A) | Potency (CP185) | outcome (CP191) | outcome (CP192) | outcome (CP194) | outcome (CP201)

CCCNC(C)(C)COC(=O)c1ccccc1
inactive: activity, negative = inhibition ([1]; parasite line A) -2.07% | activity, negative = inhibition ([1]; parasite line B) 9.96% | Potency (3D7) | Potency (7G8) | Potency (AA1029) | Potency (AS120) | Potency (ATS189) | Potency (ATS95) | Potency (C2A) | Potency (CP185) | outcome (CP191) | outcome (CP192) | outcome (CP194) | outcome (CP201)

CCOc1cc(NC(C)=O)ccc1C(=O)OC
inactive: activity, negative = inhibition ([1]; parasite line A) 4.89% | activity, negative = inhibition ([1]; parasite line B) 12.8% | Potency (3D7) | Potency (7G8) | Potency (AA1029) | Potency (AS120) | Potency (ATS189) | Potency (ATS95) | Potency (C2A) | Potency (CP185) | outcome (CP191) | outcome (CP192) | outcome (CP194) | outcome (CP201)

Cc1c(Cn2ccnc2)c2ccccc2n1CCC(=O)O
inactive: activity, negative = inhibition ([1]; parasite line A) 14.7% | activity, negative = inhibition ([1]; parasite line B) 0.623% | Potency (3D7) | Potency (7G8) | Potency (AA1029) | Potency (AS120) | Potency (ATS189) | Potency (ATS95) | Potency (C2A) | Potency (CP185) | outcome (CP191) | outcome (CP192) | outcome (CP194) | outcome (CP201)

Cn1c([N+](=O)[O-])cnc1COC(N)=O
inactive: activity, negative = inhibition ([1]; parasite line A) 5.14% | activity, negative = inhibition ([1]; parasite line B) 3.75% | Potency (3D7) | Potency (7G8) | Potency (AA1029) | Potency (AS120) | Potency (ATS189) | Potency (ATS95) | Potency (C2A) | Potency (CP185) | outcome (CP191) | outcome (CP192) | outcome (CP194) | outcome (CP201)

Cc1ncc(CO)c(CN)c1O
inactive: activity, negative = inhibition ([1]; parasite line A) 7.32% | activity, negative = inhibition ([1]; parasite line B) 18.3% | Potency (3D7) | Potency (7G8) | Potency (AA1029) | Potency (AS120) | Potency (ATS189) | Potency (ATS95) | Potency (C2A) | Potency (CP185) | outcome (CP191) | outcome (CP192) | outcome (CP194) | outcome (CP201)

Cc1c(NC(C)C)c(=O)n(-c2ccccc2)n1C
inactive: activity, negative = inhibition ([1]; parasite line A) 8.37% | activity, negative = inhibition ([1]; parasite line B) 23.5% | Potency (3D7) | Potency (7G8) | Potency (AA1029) | Potency (AS120) | Potency (ATS189) | Potency (ATS95) | Potency (C2A) | Potency (CP185) | outcome (CP191) | outcome (CP192) | outcome (CP194) | outcome (CP201)

O=C(O)c1ccc[n+]([O-])c1
inactive: activity, negative = inhibition ([1]; parasite line A) -4.83% | activity, negative = inhibition ([1]; parasite line B) 10.2% | Potency (3D7) | Potency (7G8) | Potency (AA1029) | Potency (AS120) | Potency (ATS189) | Potency (ATS95) | Potency (C2A) | Potency (CP185) | outcome (CP191) | outcome (CP192) | outcome (CP194) | outcome (CP201)

O=S1(=O)OC(c2ccc(O)cc2)(c2ccc(O)cc2)c2ccccc21
inactive: activity, negative = inhibition ([1]; parasite line A) -0.266% | activity, negative = inhibition ([1]; parasite line B) 7% | Potency (3D7) | Potency (7G8) | Potency (AA1029) | Potency (AS120) | Potency (ATS189) | Potency (ATS95) | Potency (C2A) | Potency (CP185) | outcome (CP191) | outcome (CP192) | outcome (CP194) | outcome (CP201)

CCCOC(=O)c1ccc(N)cc1
inactive: activity, negative = inhibition ([1]; parasite line A) -0.392% | activity, negative = inhibition ([1]; parasite line B) 6.95% | Potency (3D7) | Potency (7G8) | Potency (AA1029) | Potency (AS120) | Potency (ATS189) | Potency (ATS95) | Potency (C2A) | Potency (CP185) | outcome (CP191) | outcome (CP192) | outcome (CP194) | outcome (CP201)

CCCCCCCC(=O)OCC(O)CO (centres undefined)
inactive: activity, negative = inhibition ([1]; parasite line A) 0.997% | activity, negative = inhibition ([1]; parasite line B) -8.07% | Potency (3D7) | Potency (7G8) | Potency (AA1029) | Potency (AS120) | Potency (ATS189) | Potency (ATS95) | Potency (C2A) | Potency (CP185) | outcome (CP191) | outcome (CP192) | outcome (CP194) | outcome (CP201)

Nc1ccc(C(=O)Oc2ccccc2)c(O)c1
inactive: activity, negative = inhibition ([1]; parasite line A) -10.9% | activity, negative = inhibition ([1]; parasite line B) 5.45% | Potency (3D7) | Potency (7G8) | Potency (AA1029) | Potency (AS120) | Potency (ATS189) | Potency (ATS95) | Potency (C2A) | Potency (CP185) | outcome (CP191) | outcome (CP192) | outcome (CP194) | outcome (CP201)
